# Test results reported in publication PMC4336329 (PLoS ONE, 2015).
# Out of some 310,000 compounds screened, about 2,200 (0.71%) showed an effect of 50% or more. The effect is printed as a negative number. Shown is part of a subset that was picked to be rich in strong results.
# Target: human ether-à-go-go-related gene (hERG) potassium channel (human, UniProt Q12809)
# Experiment: primary screen, population patch clamp on CHO cells stably expressing hERG; higher = less effect of the substance
# human ether-à-go-go-related gene (hERG) potassium channel, sequence (Q12809 whole entry, looked up): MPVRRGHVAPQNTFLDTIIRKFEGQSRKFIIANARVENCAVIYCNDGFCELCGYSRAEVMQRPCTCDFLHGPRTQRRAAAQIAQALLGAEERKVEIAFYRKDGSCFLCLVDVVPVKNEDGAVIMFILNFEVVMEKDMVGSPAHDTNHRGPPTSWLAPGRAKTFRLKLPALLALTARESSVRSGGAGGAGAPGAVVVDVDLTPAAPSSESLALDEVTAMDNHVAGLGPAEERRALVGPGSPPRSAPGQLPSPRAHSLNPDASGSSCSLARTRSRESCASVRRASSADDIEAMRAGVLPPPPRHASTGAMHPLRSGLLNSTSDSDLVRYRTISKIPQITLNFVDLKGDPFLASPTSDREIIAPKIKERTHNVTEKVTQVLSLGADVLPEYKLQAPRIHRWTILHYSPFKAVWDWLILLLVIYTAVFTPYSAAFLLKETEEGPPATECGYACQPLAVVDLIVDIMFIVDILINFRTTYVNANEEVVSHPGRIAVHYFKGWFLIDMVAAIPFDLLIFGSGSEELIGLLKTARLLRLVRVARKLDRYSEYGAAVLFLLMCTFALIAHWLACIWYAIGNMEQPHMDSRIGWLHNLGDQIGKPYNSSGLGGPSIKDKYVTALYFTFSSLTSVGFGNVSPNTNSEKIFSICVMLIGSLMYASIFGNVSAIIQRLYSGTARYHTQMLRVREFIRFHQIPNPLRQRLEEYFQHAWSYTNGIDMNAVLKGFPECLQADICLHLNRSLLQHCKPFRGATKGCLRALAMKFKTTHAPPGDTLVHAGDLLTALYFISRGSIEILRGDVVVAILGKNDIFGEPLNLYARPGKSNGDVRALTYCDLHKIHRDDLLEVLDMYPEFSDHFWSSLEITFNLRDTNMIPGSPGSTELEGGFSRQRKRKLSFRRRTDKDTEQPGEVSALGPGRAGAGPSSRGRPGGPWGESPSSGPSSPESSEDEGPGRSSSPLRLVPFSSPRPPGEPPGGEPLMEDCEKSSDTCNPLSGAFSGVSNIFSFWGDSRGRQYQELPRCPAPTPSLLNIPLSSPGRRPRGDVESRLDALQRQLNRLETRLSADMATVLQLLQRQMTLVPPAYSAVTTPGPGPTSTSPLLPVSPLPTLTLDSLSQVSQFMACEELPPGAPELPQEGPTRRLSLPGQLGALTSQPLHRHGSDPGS
row,Compound,"hERG current change (%, negative = inhibition) at 1uM [%]"
1,Cc1ccc2occ(/C=C/C(=O)O)c(=O)c2c1,9.03
2,c1ccc2c(N3CCCCC3)nc(N3CCOCC3)nc2c1,-7.24
3,COc1ccc(F)cc1S(=O)(=O)NCC(c1ccc2c(c1)OCO2)N1CCN(C)CC1 (centres unmarked),-12.6
4,CCOC(=O)c1ccccc1NC(=O)[C@@H]1CCCN1C(=O)OC(C)(C)C,3.14
5,Cc1ccc(S(=O)(=O)NCC2COc3ccccc3O2)cc1 (centres unmarked),6.71
6,O=C(NCCc1ccccc1)c1cnc2ccccn2c1=O,8.72
7,COCCN(C(=O)CSc1nc(-c2ccccc2)cn1N)c1c(N)n(Cc2ccccc2)c(=O)[nH]c1=O,3.04
8,N#CCCN=C(NS(=O)(=O)c1ccccc1)c1ccccc1,2.49
9,CN(C)C(=O)/C(=C/c1ccc(-c2cccc([N+](=O)[O-])c2)o1)NC(=O)c1ccccc1,5.68
10,COc1ccc(CCNCC(O)COc2ccc(Cl)cc2)cc1OC.Cl (centres unmarked),-56
11,COc1cccc(CN2C(=NC(=O)C3CC3)SC3CS(=O)(=O)CC32)c1 (centres unmarked),14.8
12,COc1cc(C(=O)O)c2c(c1C)OC(=O)c1c(C)cc(O)c(C=O)c1O2,22.5
13,COc1ccc(C(CCNCc2ccc(N(C)C)cc2)c2ccccc2OC)cc1 (centres unmarked),-18.4
14,NC(=O)Cn1cnc2nc3n(c2c1=O)CCC3,-2.24
15,COc1ccccc1N1CCN(Cc2ccc(Br)cc2)CC1.O=C(O)C(=O)O,-6.63
16,Cc1ccc(C(=O)/C=C\NCc2ccccc2)cc1,7.27
17,CN(C)CCCOc1ccc2c(c1)Sc1ccccc1CC2=O.Cl,-53.3
18,Cc1cc(=O)n2nc(N3CCCC(C(=O)NCCC4=CCCCC4)C3)sc2n1 (centres unmarked),-4.44
19,Cc1ccc(Cc2ccc(C(=O)NNC(N)=S)o2)cc1,3.74
20,Cc1ccc(Sc2ncccc2C(=O)O)cc1C,15.6
21,CCOc1ccc2[nH]c(=O)c(CN(CCN3CCOCC3)Cc3nnnn3C(C)(C)CC)cc2c1,12.1
22,O=C(c1cc(Br)ccc1Cl)N1CCN(c2ccc(N3CCOCC3)nn2)CC1,5.71
23,CN1CCN(CC(=O)Nc2cccc([N+](=O)[O-])c2)CC1,5.95
